Tau fibril FP: qHTS for Inhibitors of Tau Fibril Formation, Fluorescence Polarization | Potency, µM (series often up to 57.7 µM), most hits filed as inhibitors | Microtubule-associated protein tau (Homo sapiens), P10636 | AID 1468, 2008 | 280,000 compounds, 0.39% hits | K18 P301L tau heparin fibrillization, Alexa594 FP, 6 h; note: nearly all actives have a fitted effect of over 55% in size
Target sequence (P10636 561-689 P618L limits assumed): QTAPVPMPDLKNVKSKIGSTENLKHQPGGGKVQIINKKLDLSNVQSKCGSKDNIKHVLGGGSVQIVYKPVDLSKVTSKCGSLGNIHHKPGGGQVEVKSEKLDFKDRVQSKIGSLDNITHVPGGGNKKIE
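Quantitative HTS format: compounds meet 15 uM recombinant K18 P301L tau and Alexa 594-tau tracer in 100 mM sodium acetate pH 7; 20 uM heparin triggers fibrillization at 37 C over 6 hr; FP gives the signal.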
VDR inhibitor: Inhibitors of the vitamin D receptor (VDR): qHTS; AID 504847, 2011; Vitamin D3 receptor (Homo sapiens), P11473; VDR-SRC2-3 peptide fluorescence polarization, 2 h; Potency, µM, most hits filed as inhibitors; 400,000 compounds, 0.93% hits
Target sequence (P11473 whole entry, looked up): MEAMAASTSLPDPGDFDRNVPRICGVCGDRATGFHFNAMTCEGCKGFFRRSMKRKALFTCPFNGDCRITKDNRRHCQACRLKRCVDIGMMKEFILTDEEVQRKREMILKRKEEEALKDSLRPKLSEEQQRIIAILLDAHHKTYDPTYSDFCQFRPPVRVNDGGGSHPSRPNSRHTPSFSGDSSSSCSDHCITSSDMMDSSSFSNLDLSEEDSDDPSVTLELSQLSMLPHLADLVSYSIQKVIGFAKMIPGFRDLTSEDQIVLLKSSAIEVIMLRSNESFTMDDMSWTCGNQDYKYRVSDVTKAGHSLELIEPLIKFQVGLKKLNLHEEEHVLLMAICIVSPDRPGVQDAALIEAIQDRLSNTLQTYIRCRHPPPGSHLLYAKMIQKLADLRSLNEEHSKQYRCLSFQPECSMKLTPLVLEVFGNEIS
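Fluorescence polarization assay of small-molecule disruption of VDR binding to coregulator peptide SRC2-3. Compounds and controls pin-transferred, then read after 2 h incubation at ambient room temperature.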
Sfp inh: qHTS Assay for Inhibitors of Bacillus subtilis Sfp phosphopantetheinyl transferase (PPTase); 4'-phosphopantetheinyl transferase ffp (Bacillus subtilis), Q9F4F7; Biochemical Sfp PPTase activity, qHTS; Potency, µM, hits mostly inhibitors; 310,000 compounds, 3.5% hits;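 note: the enzyme is Sfp with the accession as filed and its product quenches rhodamine fluorescence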
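Sfp 15 nM + cpd, 15 min RT; start w/ rhodamine-CoA 5 uM, BHQ-2-YbbR 12.5 uM (final); 50 mM Hepes pH 7.6, 10 mM MgCl2, 0.01% NP-40, 0.01% BSA; read 525/598 nm at 0 and 30 min.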
Tau fluor counter: Counterscreen qHTS for Inhibitors of Tau Fibril Formation, Fluorescence Polarization; Potency, µM (doses to about 57.7 µM); 280,000 compounds, 0.93% hits; tau K18 P301L Alexa594 fluorescence, heparin fibrillization; note: nearly all actives have a fitted effect of over 55% in size
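Human K18 P301L tau (15 uM unlabeled plus 0.24 uM Alexa 594-labeled, final) in 100 mM sodium acetate pH 7 was mixed with compound and 20 uM heparin and incubated 6 hr at 37 C.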
PLK1 PBD block: qHTS for Inhibitors of PLK1-PDB (polo-like kinase 1 - polo-box domain): Primary Screen; Serine/threonine-protein kinase PLK1 (Homo sapiens), P53350; Potency, µM, usual class: inhibitors; 360,000 compounds, 2.8% hits; AID 720504, 2013; Plk1 PBD binding of FITC phosphopeptide, fluorescence polarization; note: series mostly up to about 57 µM; nearly all actives have a fitted effect of over 65% in size
Tau ThT inhib: qHTS for Inhibitors of Tau Fibril Formation, Thioflavin T Binding | Microtubule-associated protein tau (Homo sapiens), P10636 | recombinant tau K18 P301L (four-repeat tau fragment), heparin-induced fibrillization, ThT fluorescence | Potency, µM (top dose mostly 57.4 µM), usual class: inhibitors | 270,000 compounds, 2.1% hits | AID 1460, 2008; note: nearly all actives have a fitted effect of over 55% in size
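Tau K18 P301L fragment (15 uM unlabeled plus 0.24 uM Alexa 594-labeled) in 100 mM sodium acetate pH 7 with compound, fibrillization induced by 20 uM heparin for 6 hr at 37 C. Thioflavin T (30 uM) added, fluorescence read after 1 hr (ex 450, em 510 nm).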
Hits are given with their value; - = inactive; ? = inconclusive; . = no result shown; ! = not confirmed by another sample; [ ] = dose if it differs, or a comment. A selection: hits, their analogues and other compounds. The true share with any hit is near 6%. Calls come from the whole dose curve; as a rule, active = well fitted curve in the direction sought with a large enough effect; inconclusive = small, poorly fitted or top-dose-only effect, or another doubt; inactive = no such curve, though single readings can be large; an effect the other way counts as inactive or inconclusive.

SMILES	Tau fibril FP	VDR inhibitor	Sfp inh	Tau fluor counter	PLK1 PBD block	Tau ThT inhib
Cc1ccc(Nc2c(-c3ccc(C)o3)nc3ncccn23)cc1	-	-	11µM	-	-	?
Cc1ccc(-n2nnnc2CNC(=O)c2cc(C(F)(F)F)cc(C(F)(F)F)c2)cc1C	-	-	.	-	.	-
COc1ccc(S(=O)(=O)N(C)C[C@@H]2OCCCC[C@H](C)Oc3ccc(NC(=O)Nc4ccc(C(F)(F)F)cc4)cc3C(=O)N([C@H](C)CO)C[C@H]2C)cc1	.	.	.	.	-	.
O=C1/C(=C\c2ccc(O)c(O)c2)SC(=S)N1Cc1ccccc1	.	-	-	.	-	.
CCOC(=O)/C(=N\Nc1ccc(Cl)cc1)c1csc(Nc2ccccc2)n1	?	-	-	4.5µM[quencher]	-	?
COc1ccccc1C(=O)Nc1ccc(C(=O)OCc2cc(=O)n3c4c(sc3n2)CCCC4)cc1	-	-	.	-	.	-
CN1/C(=C\C=O)C(C)(C)c2ccccc21	-	-	-	-	-	-
CCN1CCN(c2c(/C=C3\SC(=S)N(Cc4ccco4)C3=O)c(C)c(C#N)c(=O)n2C)CC1	-	-	25.1µM	?	-	.
COCCCn1c(=O)c2ccccc2n(Cc2ccccc2)c1=O	.	-	-	.	-	.
CCOc1ccccc1NC(=S)/C(=C(\[O-])c1ccc2c(c1)OCCO2)[n+]1ccc(CC)cc1	?	-	?	-	21.2µM	?
Cc1ccc(S(=O)(=O)NN=C2CC3CCC2(C)C3(C)C)cc1 (stereo not drawn)	.	-	.	.	-	.
COc1ccc(-c2nc3ccc(N4CCCC4)cc3c(=O)[nH]2)cc1OC	-	-	-	?	-	2.2µM
Cc1cccc(NC(=O)c2sc3nc(N)c(C#N)cc3c2N)c1	?	-	-	?	-	?
CCOCCn1c(SC)nc2c1c(=O)[nH]c(=O)n2C	-	-	18µM	-	24µM	-
CCCn1c2ccccc2c2cnn(CC(=O)NCCc3cc(OC)ccc3OC)c(=O)c21	-	-	.	-	.	-
COc1ccc(N2CCN(CC(=O)Nc3nc(C)cs3)CC2)cc1	.	-	-	.	-	.
COc1ccc(-c2csc(-c3ccc(C(=O)O)cc3)n2)cc1	-	-	-	-	-	-
CCOC(=O)c1cc2c(=O)n3ccccc3nc2n(Cc2ccco2)c1=NC(=O)c1cccnc1	-	?	35.5µM	-	-	-
NC(=O)CCN1CCN(Cc2cn[nH]c2-c2cccc3ccccc23)CC1	-	-	-	-	-	-
COCCn1c(=S)[nH]c2sc3c(c2c1=O)CCC(C)C3 (stereo not drawn)	.	-	-	.	?	.
O=C(NCc1ccco1)c1cc2c(s1)CSC2	?	?	-	-	13µM	28µM
O=C(O)CO	.	-	-	.	.	.
Cn1ccc2c(OCC(=O)NCc3ccccc3Cl)cccc2c1=O	-	-	.	-	.	-
COc1ccc(C2CC(c3ccccc3)Oc3c(C)ccc(C(C)C)c32)cc1 (stereo not drawn)	.	-	-	.	.	.
COc1cc(/C=C/C(=O)c2ccccc2O)cc(OC)c1OC	-	32µM	-	-	?	?
SMILES	Tau fibril FP	VDR inhibitor	Sfp inh	Tau fluor counter	PLK1 PBD block	Tau ThT inhib
COc1ccc(CCNC(=O)c2csc3c2CCCCC3)c(OC)c1	-	-	.	-	.	-
Cc1ccccc1C(=O)NNC(=O)/C=C\C(=O)O	-	-	22.4µM	-	?	-
CC1(C)Cc2c(cnn2-c2ccccc2)C(NC(=O)CCCN2CCCC2=O)C1 (stereo not drawn)	.	-	-	.	-	.
Cc1nc2nc(-c3ccco3)[nH]n2c(=O)c1Cc1ccccc1	-	-	-	-	-	-
CCN(CC)S(=O)(=O)c1cc(NC(=O)CCNC(=O)c2ccco2)ccc1C	.	-	-	.	-	.
Cc1ccc(S(=O)(=O)Nc2cc(C)c(O)c(Sc3n[nH]c(C)n3)c2)cc1	.	-	71µM	.	-	.
Oc1ccc(Nc2nc(-c3ccc4ccccc4c3)cs2)cc1	?	.	-	7.94µM[quencher]	.	5.01µM
COc1ccc(C(=O)OCC2CC(c3ccccc3)=NO2)cc1OC (stereo not drawn)	-	?	-	-	11µM	-
O=C1/C(=C/c2ccccc2)Nc2ccccc21	-	-	-	-	-	12.6µM
CC(C)CC(N)c1csc(NC(=O)c2cc(C(C)(C)C)nn2Cc2ccccc2)n1 (stereo not drawn)	.	.	.	.	-	.
CCc1nn(CC(=O)Nc2ccc(NC(C)=O)cc2)c(=O)c2cc3sccc3n12	-	-	.	-	.	?
COc1cccc(NC(=O)Nc2nnc(-c3ccccc3SCc3ccccc3)s2)c1	?	-	-	?	-	-
COc1ccc(C(=O)O/N=C/c2ccc(S(=O)(=O)c3ccc(Cl)cc3)nc2)cc1	.	-	.	.	-	.
CC(C)COc1ccc(C(=O)Nc2cccc(-c3nc4ccccc4[nH]3)c2)cc1	20µM	-	.	7.9µM[quencher]	.	?
NC(=O)CC(NC(=O)Cc1ccc(Br)cc1)c1ccc(NCCc2ccc(Cl)cc2)c([N+](=O)[O-])c1 (stereo not drawn)	?	-	?	?	-	?
COc1cccc(N2CCN(C(=O)c3ccc(OC)c(S(=O)(=O)NC4CC4)c3)CC2)c1	.	.	.	.	-	.
CCCCCC(=O)Nc1nnn(CCC)n1	-	-	-	-	-	-
CCN=c1scc(C)n1/N=C/c1ccc(O)c(O)c1O	22µM	-	8.9µM	?	6.7µM	11µM
CCCn1nnc(NC(=S)NC(=O)/C=C/c2ccco2)n1	?	-	56µM	-	-	?
CN(C)c1ccc(C=c2c3cc(O)ccc3n3c2cc(-c2ccccc2)[n+]3C)cc1	.	-	.	.	?	.
COc1ccc(NC(=O)c2cc3c(=O)n(Cc4ccco4)ccc3nc2C)cc1	-	-	.	-	.	-
O=C(CCN1Cc2ccccc2C1)c1ccc2c(c1)OCCO2	-	-	?	-	23.8µM	?
O=[N+]([O-])c1cc(S(=O)(=O)Nc2cccc(C(F)(F)F)c2)ccc1-n1nnc2ccccc21	?	-	-	?	26.7µM	?
CC(=O)Nc1ccc(Nc2nc(C)c([N+](=O)[O-])c(Nc3ccc(NC(C)=O)cc3)n2)cc1	?	-	-	-	-	13µM
COc1cc(/C=C2\SC(=O)N(CC(=O)Nc3ccc(C)cc3)C2=O)cc(Cl)c1OCC(=O)O	.	?	-	.	15µM	.
S=c1nc[nH]c2c1ncn2C1CCCO1 (stereo not drawn)	-	?	4µM	-	27µM	-
COc1ccccc1NC(=O)c1sc2nc(-c3ccco3)ccc2c1N	-	-	-	?	?	?
OCc1cc(C(O)CNCCCCCCOCCCCc2ccccc2)ccc1O (stereo not drawn)	-	-	56µM!	-	-	-
